{"source": "PubChem BioAssay (NCATS)", "note": "Values joined by “and” are separate entries in the source; they are usually repeats but may differ in a detail not shown here. Identical values can stand only once. Results filed as inconclusive are left out. Where a call stands in place of a potency, no number is given. Active and inactive are the calls of the source. Calls come from the whole dose curve; as a rule, active = well fitted cell-killing curve with a large enough effect; inconclusive = small, poorly fitted or top-dose-only effect, or effect the other way; inactive = flat fitted curve, though single readings scatter. Peptide text beside a SMILES is read from it. Potency is the fitted concentration of half-maximal effect."}
{"tested_on": "CAOV3", "assay": "Primary qHTS to identify gynecologic anti-cancer compounds using libraries of approved drugs and bioactive compounds (AID 1345084); note: nearly all actives have a fitted effect of over 55% in size", "settings": "Gynecologic cancer cell panel viability, ATPlite luminescence, 48 h; series mostly up to 57.5 µM", "description": "National Center for Advancing Translational Sciences [NCATS] Assay Overview: Chemotherapeutic drug responses vary from cancer to cancer and from patient to patient. These variations could be caused by a number of factors including patient genomic background, tumor mutations, tumor heterogeneity, and aspects of drug treatment. Chemotherapeutic drug resistance is also a common issue and can lead to ineffective treatment and patient death. Here we have profiled the cell killing effects of thousands of compounds to characterize the responses in three gynecological cancers, identify cancer-selective compounds, and understand the diversity of responses to these compounds from pan-cancer suppressors to single cell line selective compounds. In this assay, we screened a 7,914 compound drug library that included approved drug and bioactive compounds in six ovarian, three cervical, and […] placental cancer cell lines using the ATPlite assay for cell viability. […] The cervical cancer cell lines included HeLa, Ca Ski, and C-33 A. The placental cancer cell lines included JEG-3. HEK 293T cells were used as the control cell line to determine the selectivity index. ATPlite is a luminescence based assay reliant on the conversion of a luciferase substrate to light in the presence of ATP. As a cytotoxic compound will suppress growth and decrease the number of cells, the concentration of ATP will decrease, and less light signal will be detected in the well.\nAssay Protocol Summary: 1,000 cells in 4 uL of media were dispensed into white, solid bottom 1536-well plates using a Multidrop Combi (Thermo Scientific). The Assay plates were incubated for 16 hours at 37 C with 5% CO2 in assay plates, followed by the addition of 23 nL of DMSO or drug dissolved in DMSO. Each compound was assayed in five concentrations (0.092, 0.46, 2.3, 11.5, and 57.5 uM), using the automated Wako 1536 Pin Tool workstation and incubated at 37 C with 5% CO2 48 hours. 4 uL of ATPlite, the ATP monitoring reagent, was then added to the each well of the assay plates using the Multidrop Combi reagent dispenser followed by incubation for 15 minutes at room temperature. The resulting luminescence was measured using the ViewLux plate reader."}
{"compound": "NS(=O)(=O)c1cc(C(=O)O)c(NCc2ccco2)cc1Cl", "Potency": "inactive"}
{"compound": "CCC(C)(Oc1ccc(C2(c3ccc(OC(C)(CC)C(=O)O)cc3)CCCCC2)cc1)C(=O)O", "note": "(stereo not given)", "Potency": "inactive"}
{"compound": "CC1Cc2ccccc2N1NC(=O)c1ccc(Cl)c(S(N)(=O)=O)c1", "note": "(stereo not given)", "Potency": "inactive"}
{"compound": "CNC[C@H](O)c1ccc(O)c(O)c1", "Potency": "inactive"}
{"compound": "CC(C)c1nc(CN(C)C(=O)N[C@H](C(=O)N[C@@H](Cc2ccccc2)C[C@H](O)[C@H](Cc2ccccc2)NC(=O)OCc2cncs2)C(C)C)cs1", "Potency": "inactive"}
{"compound": "NNc1nncc2ccccc12", "Potency": "inactive"}
{"compound": "CCC[C@@H]1C[C@@H](C(=O)N[C@@H]([C@H]2O[C@H](SC)[C@H](O)[C@@H](O)[C@H]2O)[C@@H](C)O)N(C)C1", "Potency": "inactive"}
{"compound": "CN(C)CCCC1(c2ccc(F)cc2)OCc2cc(C#N)ccc21", "note": "(stereo not given)", "Potency": "inactive"}
{"compound": "CC(C)[C@H](N)C(=O)OCCOCn1cnc2c(=O)[nH]c(N)nc21", "Potency": "inactive"}
{"compound": "Cc1cc(=O)oc2cc(O)ccc12", "Potency": "inactive"}
{"compound": "O=C(c1ccccc1)c1ccc2n1CCC2C(=O)O", "note": "(stereo not given)", "Potency": "inactive"}
{"compound": "Cc1cc(C2CCCCC2)n(O)c(=O)c1", "Potency": "15.8 µM (active)"}
{"compound": "C=C(c1ccc(C(=O)O)cc1)c1cc2c(cc1C)C(C)(C)CCC2(C)C", "Potency": "inactive"}
{"compound": "Cc1nccn1CC1CCc2c(c3ccccc3n2C)C1=O", "note": "(stereo not given)", "Potency": "inactive"}
{"compound": "Nc1cc(C(Cl)=C(Cl)Cl)c(S(N)(=O)=O)cc1S(N)(=O)=O", "Potency": "inactive"}
{"compound": "O=C(NOCC1CC1)c1ccc(F)c(F)c1Nc1ccc(I)cc1Cl", "Potency": "inactive"}
{"compound": "CCCCC(CC)COC(=O)C(C#N)=C(c1ccccc1)c1ccccc1", "note": "(stereo not given)", "Potency": "inactive"}
{"compound": "O=C(O)CCNC(=O)c1ccc(N=Nc2ccc(O)c(C(=O)O)c2)cc1", "Potency": "inactive"}
{"compound": "CN1CCC(=C2c3ccccc3CCc3sccc32)CC1", "Potency": "inactive"}
{"compound": "CCOC(=O)c1c(C)n(C)c2ccc(O)cc12", "Potency": "inactive"}
{"compound": "COC(=O)[C@H](Cc1ccccc1)NC(=O)[C@@H](N)CC(=O)O", "note": "(H-Asp-Phe-OMe)", "Potency": "inactive"}
{"compound": "OC(CN1CCN(c2cccc(Cl)c2)CC1)C(c1ccccc1)c1ccccc1", "note": "(stereo not given)", "Potency": "inactive"}
{"compound": "Clc1ccc(C(Cn2ccnc2)OCc2c(Cl)cccc2Cl)c(Cl)c1", "note": "(stereo not given)", "Potency": "inactive"}
{"compound": "Nc1ncn([C@H]2C[C@H](O)[C@@H](CO)O2)c(=O)n1", "Potency": "inactive"}
{"compound": "O=C(O)c1cccnc1Nc1cccc(C(F)(F)F)c1", "Potency": "inactive"}
{"compound": "S=c1nc[nH]c2nc[nH]c12", "Potency": "inactive"}
{"compound": "Cc1nc2n(c(=O)c1CCN1CCC(c3noc4cc(F)ccc34)CC1)CCCC2", "Potency": "inactive"}
{"compound": "N[C@@H](Cc1cc(I)c(Oc2cc(I)c(O)c(I)c2)c(I)c1)C(=O)O", "Potency": "inactive"}
{"compound": "CCN(CCO)CCCC(C)Nc1ccnc2cc(Cl)ccc12", "note": "(stereo not given)", "activity change, negative = cytotoxicity": "21.3% [at 6.55 µM] (inactive) and 5.51% [at 6.55 µM] (inactive)"}
{"compound": "CCC1=C(C)CN(C(=O)NCCc2ccc(S(=O)(=O)NC(=O)NC3CCC(C)CC3)cc2)C1=O", "note": "(stereo not given)", "Potency": "inactive"}
{"compound": "Cc1ncc([N+](=O)[O-])n1CC(C)O", "note": "(stereo not given)", "Potency": "inactive"}
{"compound": "Cc1cccc(C)c1OCC(=O)N[C@@H](Cc1ccccc1)[C@@H](O)C[C@H](Cc1ccccc1)NC(=O)[C@H](C(C)C)N1CCCNC1=O", "Potency": "inactive"}
{"compound": "O=C1CCc2ccc(OCCCCN3CCN(c4cccc(Cl)c4Cl)CC3)cc2N1", "Potency": "inactive"}
{"compound": "Cc1cc2c(s1)Nc1ccccc1N=C2N1CCN(C)CC1", "Potency": "inactive"}
{"compound": "O=C(OC1C[C@H]2CC[C@@H](C1)[N+]21CCCC1)C(O)(c1ccccc1)c1ccccc1", "note": "(stereo not given in full)", "Potency": "inactive"}
{"compound": "CS(=O)(=O)OCCCCOS(C)(=O)=O", "Potency": "inactive"}
{"compound": "CC(=O)Nc1ccc(O)cc1", "Potency": "inactive"}
{"compound": "Cc1ccc(Nc2nccc(N(C)c3ccc4c(C)n(C)nc4c3)n2)cc1S(N)(=O)=O", "Potency": "inactive"}
{"compound": "CC[C@]1(O)C[C@H]2CN(CCc3c([nH]c4ccccc34)[C@@](C(=O)OC)(c3cc4c(cc3OC)N(C=O)[C@H]3[C@@](O)(C(=O)OC)[C@H](OC(C)=O)[C@]5(CC)C=CCN6CC[C@]43[C@@H]65)C2)C1", "Potency": "inactive"}
{"compound": "N=C(N=C(N)N)N1CCOCC1", "Potency": "inactive"}
